Test results published in PubChem BioAssay AID1159580 (chemical genetic matrix, 2015).
Hit rate of the full screen: of about 5,500 compounds, about 2,000 (36%) were called active. Inconclusive results (about 18%) are left out. Rule as the data show it: active = normalized growth mostly below about 0.91 (no sharp cut-off); inconclusive = no clear call, values can overlap the other calls; inactive = mostly above about 0.92. The list shows a part of the results.

Test: chemical genetic growth profiling, strain panel (AID 1159580);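 also: tested at 20 µM; growth read once vehicle control cultures reached saturation at 30 °C; 1 = growth at the plate median or of vehicle wells; lower values mean less growth of the strain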
Settings: S. cerevisiae deletion strains, growth OD

Measured: normalized growth

CNCCC(Oc1ccccc1C)c1ccccc1 (configuration not stated)
inactive: locus YAL040C, strain CLN3, stronger effect = lower value 0.978 | locus YCL061C, strain MRC1 (second series), stronger effect = lower value 0.995 | locus YDR150W, strain NUM1, stronger effect = lower value 0.994 | locus YDR363W, strain ESC2, stronger effect = lower value 0.968 | locus YER002W, strain NOP16, stronger effect = lower value 0.995 | locus YMR263W, strain SAP30, stronger effect = lower value 0.982 | locus YMR307W, strain GAS1, stronger effect = lower value 0.971 | locus YNL128W, strain TEP1, stronger effect = lower value 1.05 | locus YNL153C, strain GIM3, stronger effect = lower value 0.984 | locus YNL175C, strain NOP13, stronger effect = lower value 1.04 | locus YNL197C, strain WHI3, stronger effect = lower value 1.02 | locus YNL224C, strain SQS1, stronger effect = lower value 1.08 | locus YNL322C, strain KRE1, stronger effect = lower value 0.96 | locus YOR083W, strain WHI5 (second series), stronger effect = lower value 1 | locus YPL055C, strain LGE1, stronger effect = lower value 0.984 | locus YPL241C, strain CIN2, stronger effect = lower value 1

C/C(=N/NC(N)=S)c1csc(-c2ccccc2)n1
inactive: locus YAR019C, strain CDC15, stronger effect = lower value 0.917 | locus YBL105C, strain PKC1, stronger effect = lower value 0.947 | locus YBR135W, strain CKS1, stronger effect = lower value 0.948 | locus YBR136W, strain MEC1, stronger effect = lower value 0.941 | locus YBR160W, strain CDC28, stronger effect = lower value 0.942 | locus YDL017W, strain CDC7, stronger effect = lower value 0.962 | locus YDL028C, strain MPS1, stronger effect = lower value 0.948 | locus YDL101C, strain DUN1, stronger effect = lower value 0.931 | locus YDL108W, strain KIN28, stronger effect = lower value 0.942 | locus YDL132W, strain cdc53, stronger effect = lower value 0.942 | locus YDL214C, strain PRR2, stronger effect = lower value 0.834 | locus YDR052C, strain DBF4, stronger effect = lower value 0.944 | locus YDR054C, strain cdc34, stronger effect = lower value 0.898 | locus YDR226W, strain ADK1, stronger effect = lower value 0.961 | locus YDR477W, strain SNF1, stronger effect = lower value 0.816 | locus YER123W, strain YCK3, stronger effect = lower value 0.698 | locus YER133W, strain GLC7, stronger effect = lower value 0.791 | locus YFL009W, strain cdc4, stronger effect = lower value 0.913 | locus YFL029C, strain CAK1, stronger effect = lower value 0.935 | locus YFR003C, strain YPI1, stronger effect = lower value 0.948 | locus YFR019W, strain FAB1, stronger effect = lower value 0.895 | locus YFR028C, strain CDC14, stronger effect = lower value 0.936 | locus YGR040W, strain KSS1, stronger effect = lower value 0.823 | locus YGR052W, strain FMP48, stronger effect = lower value 0.96 | locus YGR092W, strain DBF2, stronger effect = lower value 0.545 | locus YHR079C, strain IRE1, stronger effect = lower value 0.663 | locus YHR082C, strain KSP1, stronger effect = lower value 1.19 | locus YHR205W, strain SCH9, stronger effect = lower value 0.978 | locus YIL147C, strain SLN1, stronger effect = lower value 0.937 | locus YJL095W, strain BCK1, stronger effect = lower value 0.993 | locus YJL128C, strain PBS2, stronger effect = lower value 1.02 | locus YJL157C, strain FAR1, stronger effect = lower value 0.802 | locus YJR016C, strain ILV3, stronger effect = lower value 0.935 | locus YJR066W, strain TOR1 (second series), stronger effect = lower value 0.625 | locus YJR066W, strain TOR1, stronger effect = lower value 1.01 | locus YKL048C, strain ELM1, stronger effect = lower value 0.948 | locus YKL067W, strain YNK1, stronger effect = lower value 0.864 | locus YKL101W, strain HSL1, stronger effect = lower value 0.886 | locus YKL193C, strain SDS22, stronger effect = lower value 0.932 | locus YKL203C, strain TOR2, stronger effect = lower value 0.852 | locus YLR113W, strain HOG1, stronger effect = lower value 0.964 | locus YLR133W, strain CKI1, stronger effect = lower value 0.863 | locus YLR403W, strain SFP1, stronger effect = lower value 0.717 | locus YML070W, strain DAK1, stronger effect = lower value 0.884 | locus YMR001C, strain CDC5, stronger effect = lower value 0.935 | locus YMR205C, strain PFK2 (second series), stronger effect = lower value 0.883 | locus YMR277W, strain FCP1, stronger effect = lower value 0.914 | locus YNL006W, strain LST8, stronger effect = lower value 0.949 | locus YNL020C, strain ARK1, stronger effect = lower value 0.846 | locus YNL161W, strain CBK1, stronger effect = lower value 0.925 | locus YNL183C, strain NPR1, stronger effect = lower value 0.883 | locus YNL207W, strain RIO2, stronger effect = lower value 0.931 | locus YNL222W, strain SSU72, stronger effect = lower value 0.925 | locus YNL307C, strain MCK1 (second series), stronger effect = lower value 0.754 | locus YOL078W, strain AVO1, stronger effect = lower value 0.92 | locus YOL136C, strain PFK27, stronger effect = lower value 0.837 | locus YOR061W, strain CKA2, stronger effect = lower value 0.829 | locus YOR119C, strain RIO1, stronger effect = lower value 0.823 | locus YOR231W, strain MKK1, stronger effect = lower value 0.739 | locus YOR329C, strain SCD5, stronger effect = lower value 0.943 | locus YPL031C, strain PHO85, stronger effect = lower value 0.776 | locus YPL153C, strain RAD53, stronger effect = lower value 0.789 | locus YPL204W, strain HRR25, stronger effect = lower value 0.774 | locus YPL209C, strain IPL1, stronger effect = lower value 0.945 | locus YPL256C, strain CLN2, stronger effect = lower value 1.05 | locus YPR025C, strain CCL1, stronger effect = lower value 0.95 | locus YPR106W, strain ISR1, stronger effect = lower value 0.945 | locus YPR111W, strain DBF20, stronger effect = lower value 0.968 | strain NNK1, stronger effect = lower value 0.969 | strain TSCII, stronger effect = lower value 0.914
active: locus YHR030C, strain SLT2, stronger effect = lower value 1.46 [resistant]
